Results as given in the supplement of paper PMC7156485.
“And” between values parts separate entries of the source, which are not always exact repeats. Equal values may be shown once. A number with no mark means an inactive call.

What follows are compounds tested on TDF (assay: H1.0 immunofluorescence intensity relative to DMSO (% of DMSO); higher = stronger H1.0 induction, active = 120 or more). Conditions: concentration: 10 µM; 24 h.
Method in brief: (§1)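 After 24 h at 37 °C with compounds at 10 µM, in triplicate, HCC1569 and TDF cells were fixed with 3.7% formaldehyde. Immunostaining used a rabbit anti-H1.0 antibody and an AlexaFluor 647 secondary, with DAPI, and six fields per well were imaged at ×10. H1.0 nuclear intensity or cell number is presented as percent of the plate control, from the median of replicates, with HCC1569 values smoothed for positional effects.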
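Note: TDF is a line of transformed human dermal fibroblasts of mesenchymal origin.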

SMILES	H1.0 immunofluorescence intensity
Cn1cc(C=C2C(=O)Nc3ccc(S(N)(=O)=O)cc32)c2ccccc21 [Syk Inhibitor]	82.7
CC(=O)O.NC(=NCCCC(N)C(=O)O)NO [NG-Hydroxy-L-arginine acetate]	91.4
CCOC(=O)Nc1ccc(NCc2ccc(F)cc2)nc1N.O=C(O)C=CC(=O)O [Flupirtine maleate]	89.1
CS(=O)(=O)c1ccc(-c2cc(Br)sc2-c2ccc(F)cc2)cc1	96.8
NC(=O)C1=CN(C2OC(COP(=O)([O-])OP(=O)([O-])OCC3OC(n4cnc5c(N)ncnc54)C(OP(=O)([O-])[O-])C3O)C(O)C2O)C=CC1.[Na+].[Na+].[Na+].[Na+] (stereo not given) [NADPH tetrasodium]	96.9
C[N+](C)(C)CCOC(=O)CCC(=O)OCC[N+](C)(C)C [Succinylcholine]	99.9
CCN(CC)CCCCNc1ncc2cc(-c3c(Cl)cccc3Cl)c(NC(=O)NC(C)(C)C)nc2n1	104
O=C(NOCC(O)CO)c1ccc(F)c(F)c1Nc1ccc(I)cc1F (stereo not given)	87.3
O=[N+]([O-])c1cccc2c(Br)[nH]nc12 [3-Bromo-7-nitroindazole]	103
c1cc(-c2cnn3cc(-c4ccc(OCCN5CCCCC5)cc4)cnc23)ccn1 [AMPK Inhibitor,                  Compound C]	85.8

The compounds below were run on HCC1569 (assay: H1.0 immunofluorescence intensity relative to DMSO (% of DMSO); higher = stronger H1.0 induction, active = 140 or more). Conditions: concentration: 10 µM; 24 h.
Method in brief: as §1

SMILES	H1.0 immunofluorescence intensity
CC1OC(Oc2c(-c3ccc(O)c(O)c3)oc3cc(O)cc(O)c3c2=O)C(O)C(O)C1O (stereo not given) [Quercitrin]	99.1
CCOC(=O)C1OC1C(=O)NC(CC(C)C)C(=O)NCCC(C)C (stereo not given)	97.9
CC(C)C(CO)Nc1nc(Nc2cccc(Cl)c2)c2ncn(C(C)C)c2n1 (stereo not given)	174 (active)
CC1CC2C(C(O)CC3(C)C2CCC3(O)C(=O)CO)C2(C)C=CC(=O)C=C12 (stereo not given) [Methylprednisolone]	114
CC(C)c1cccc(O)c(=O)c1 [Hinokitiol]	94.8
CC(C)C(CO)Nc1nc(Nc2cccc(Cl)c2)c2ncn(C(C)C)c2n1 (stereo not given) [Purvalanol A]	129
COC(C)(C)CCCC(C)CC=CC(C)=CC(=O)O (stereo not given) [Methoprene acid]	94.6
Nc1ccc(N2C(=O)c3ccccc3C2=O)c(Cl)c1 [N-(4-Amino-2-chlorophenyl)phthalimide]	100
CC(C)[N+]1(C)C2CCC1CC(OC(=O)C(CO)c1ccccc1)C2.[Br-] (stereo not given) [Ipratropium.Br]	110
O=C1Nc2cc(Br)ccc2C1=C1N=c2ccccc2=C1NO [GSK-3 Inhibitor IX]	222 (active)
C=C1C(=CC=C2CCCC3(C)C2CCC3C(C)C=CC(O)C2CC2)CC(O)CC1O (stereo not given) [Calcipotriene]	115
COc1cc(C2Oc3cc(C4Oc5cc(O)cc(O)c5C(=O)C4O)ccc3OC2CO)ccc1O (stereo not given) [Silybine]	90.2
CN(C)CCC=C1c2ccccc2COc2ccc(CC(=O)O)cc21 [Olopatadine]	102
Cc1cc(Cc2cc(C)cc(C(C)(C)C)c2O)c(O)c(C(C)(C)C)c1	90.7 and 88.8
O=S(=O)(O)C1CCNCC1 [Piperidine-4-sulphonic acid]	122
CC1CCc2c(N3CCC(O)CC3)c(F)cc3c(=O)c(C(=O)O)cn1c23 (stereo not given) [Nadifloxacin]	101
O=c1c(-c2ccc(F)cc2)c(-c2ccncc2)[nH]n1-c1ccc(Cl)cc1 [p38 MAP Kinase Inhibitor]	110
CCC1(c2ccccc2)NC(=O)N(C)C1=O (stereo not given) [Mephenytoin]	104
C[N+](C)(CCCCCC[N+](C)(C)CCCN1C(=O)c2cccc3cccc(c23)C1=O)CCCN1C(=O)c2cccc3cccc(c23)C1=O.[Br-].[Br-]	108
COc1cc(O)c(C(=O)C=Cc2ccccc2)c(OC)c1 [Flavokawain B]	124

SMILES	H1.0 immunofluorescence intensity
CC(C(=O)O)c1ccc(CC2CCCC2=O)cc1 (stereo not given) [loxoprofen]	92.6
CCCCCC=CCC=CCC=CCC=CCCCC(=O)OC(CO)COC(=O)CCCCCCCCCCCCCCCCC (stereo not given) [1-Stearoyl-2-arachidonoyl-glycerol]	98
Cl.O=C(c1ccc(OCCN2CCCCC2)cc1)c1c(-c2ccc(O)cc2)sc2cc(O)ccc12 [Raloxifene hydrochloride]	121
COC(=O)C1C2CC3c4[nH]c5cc(OC)ccc5c4CCN3CC2CC(OC(=O)c2cc(OC)c(OC)c(OC)c2)C1OC (single isomer, unassigned; (-)) [(-)-Isoreserpine]	98
O=C(O)CCCC=CCC1C(O)CC(F)C1C=CC(O)C1Cc2ccccc2C1 (stereo not given)	97.3
CC(C)=CCCC(C)=CCCC(C)=CCCC(C)=CCCC(C)=CCCC(C)=CCCC(C)=CCCC(C)=CCCC(C)=CCO [Solanesol]	93.9
CCC(C(=O)C(C)C(O)C(C)CCc1ccc(C)c(O)c1C(=O)[O-])C1OC(CC)(C2CCC(O)(CC)C(C)O2)CC1C.[Na+] (stereo not given) [Lasalocid A]	94.6
CC1(COc2ccc(CC3SC(=O)NC3=O)cc2)CCCCC1 (stereo not given) [Ciglitizone]	90.5
CS(=O)(=O)CCNCc1nc(-c2ccc3ncnc(Nc4ccc(OCc5cccc(F)c5)c(Cl)c4)c3c2)cs1.Cl.Cl	136
Cl.c1ccc2nc(C3=NCCN3)ccc2c1 [BU224 hydrochloride]	100
Cn1cc(C=C2C(=O)Nc3ccc(S(N)(=O)=O)cc32)c2ccccc21 [Syk Inhibitor]	132
CC(=O)O.NC(=NCCCC(N)C(=O)O)NO [NG-Hydroxy-L-arginine acetate]	89.2
CCOC(=O)Nc1ccc(NCc2ccc(F)cc2)nc1N.O=C(O)C=CC(=O)O [Flupirtine maleate]	105
CS(=O)(=O)c1ccc(-c2cc(Br)sc2-c2ccc(F)cc2)cc1	95.6
NC(=O)C1=CN(C2OC(COP(=O)([O-])OP(=O)([O-])OCC3OC(n4cnc5c(N)ncnc54)C(OP(=O)([O-])[O-])C3O)C(O)C2O)C=CC1.[Na+].[Na+].[Na+].[Na+] (stereo not given) [NADPH tetrasodium]	99.1
C[N+](C)(C)CCOC(=O)CCC(=O)OCC[N+](C)(C)C [Succinylcholine]	101
CCN(CC)CCCCNc1ncc2cc(-c3c(Cl)cccc3Cl)c(NC(=O)NC(C)(C)C)nc2n1	115
O=C(NOCC(O)CO)c1ccc(F)c(F)c1Nc1ccc(I)cc1F (stereo not given)	94.6
O=[N+]([O-])c1cccc2c(Br)[nH]nc12 [3-Bromo-7-nitroindazole]	91.9
c1cc(-c2cnn3cc(-c4ccc(OCCN5CCCCC5)cc4)cnc23)ccn1 [AMPK Inhibitor,                  Compound C]	106
